# Shown is part of a subset that was picked to be rich in the strongest signals.
# B1: BC2L-D C-terminal domain (Burkholderia cenocepacia), Q39MQ9_BURS3 (protein)
# chain: LVIVDAVTLLSAYPEASRDPAAPTVIDGRHLYVVSPGDAAQLGHNDSRLFTGLSPGDQLHLRETALALRAEVSVLFIRFALKDAGIVAPIELEVRDAATAVPDADDLLHPSCRPLKDHYWRSDVLAAGATTCTADFAVCDRDGTVSGYFRWETSIEIAGSQPDTKQPGFKPSSDRNGNFSLPPNTAFKAIFYANAADRQDLKLFIDDAPEPAATFVGNSEDGVRLFTLNSKGGKIRIEASANGRQSATDARLAPLSAGDTVWLGWLGAEDGADADYNDGIVILQWPIT
# Key:
# Assay in all cases: glycan array binding signal (z-score within array); higher = stronger binding
# Settings in all cases: glycan notation: IUPAC condensed, linker removed
# [1] = biological target: Fuc(a1-2)Gal(b1-3)GalNAc(a1-3)[Fuc(a1-2)]Gal(b1-4)Glc
# Method in brief: (§1)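 Negative Z-scores can be read as non-binding. The Z-score is calculated within each array and then averaged across arrays of one protein sequence at different concentrations or buffers and across linkers. Arrays, 3228 in all, were curated from the Consortium for Functional Glycomics database and kept only where the protein sequence was available.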
# [2] = biological target: Fuc(a1-2)Gal(b1-3)GalNAc(b1-4)[Neu5Ac(a2-3)]Gal(b1-4)Glc
# Method in brief: as §1
# Fuc(a1-2)Gal(b1-3)GlcNAc = biological target: Fuc(a1-2)Gal(b1-3)GlcNAc
# Method in brief: as §1
# [3] = biological target: Fuc(a1-2)Gal(b1-3)GlcNAc(b1-3)GalNAc
# Method in brief: as §1
# [4] = biological target: Fuc(a1-2)Gal(b1-4)GlcNAc(b1-2)[Fuc(a1-2)Gal(b1-4)GlcNAc(b1-4)]Man(a1-3)[Fuc(a1-2)Gal(b1-4)GlcNAc(b1-2)Man(a1-6)]Man(b1-4)GlcNAc(b1-4)GlcNAc
# Method in brief: as §1
# [5] = biological target: Fuc(a1-2)Gal(b1-4)GlcNAc6S
# Method in brief: as §1
# [6] = biological target: Fuc(a1-2)Gal(b1-4)[Fuc(a1-3)]GlcNAc(b1-2)[Fuc(a1-2)Gal(b1-4)[Fuc(a1-3)]GlcNAc(b1-4)]Man(a1-3)[Fuc(a1-2)Gal(b1-4)[Fuc(a1-3)]GlcNAc(b1-2)Man(a1-6)]Man(b1-4)GlcNAc(b1-4)GlcNAc
# Method in brief: as §1
# [7] = biological target: Fuc(a1-2)[Gal(a1-3)]Gal(b1-4)GlcNAc(b1-2)Man(a1-3)[Fuc(a1-2)[Gal(a1-3)]Gal(b1-4)GlcNAc(b1-2)Man(a1-6)]Man(b1-4)GlcNAc(b1-4)GlcNAc
# Method in brief: as §1
# [8] = biological target: Fuc(a1-2)[GalNAc(a1-3)]Gal(b1-3)GalNAc(a1-3)[Fuc(a1-2)]Gal(b1-4)GlcNAc
# Method in brief: as §1
# [9] = biological target: Fuc(a1-2)[GalNAc(b1-3)]Gal
# Method in brief: as §1
# [10] = biological target: Fuc(a1-3)[Gal(b1-4)]GlcNAc(b1-3)GalNAc
# Method in brief: as §1
# [11] = biological target: Fuc(a1-3)[Gal(b1-4)]GlcNAc(b1-4)Gal(b1-4)[Fuc(a1-3)]GlcNAc(b1-4)Gal(b1-4)[Fuc(a1-3)]GlcNAc
# Method in brief: as §1
# [12] = biological target: Fuc(a1-3)[Gal(b1-4)]GlcNAc(b1-6)[Gal(b1-3)GlcNAc(b1-3)]Gal(b1-4)Glc
# Method in brief: as §1
# Fuc(b1-3)GlcNAc = biological target: Fuc(b1-3)GlcNAc
# Method in brief: as §1
# [13] = biological target: Gal(a1-3)Fuc(a1-2)Gal(b1-4)GlcNAc(b1-3)[Gal(a1-3)Fuc(a1-2)Gal(b1-4)GlcNAc(b1-6)]GalNAc
# Method in brief: as §1
# Gal(b1-3)Gal = biological target: Gal(b1-3)Gal
# Method in brief: as §1
# [14] = biological target: Gal(b1-3)[Fuc(a1-4)]GlcNAc(b1-3)Gal(b1-4)GlcNAc
# Method in brief: as §1
# [15] = biological target: Gal(b1-4)GalNAc(a1-3)[Fuc(a1-2)]Gal(b1-4)GlcNAc
# Method in brief: as §1
# [16] = biological target: Gal(b1-4)GlcNAc(b1-2)Man(a1-3)[Man(a1-6)]Man(b1-4)GlcNAc(b1-4)GlcNAc
# Method in brief: as §1
# [17] = biological target: Gal(b1-4)GlcNAc(b1-3)Gal(b1-4)GlcNAc(b1-3)Gal(b1-4)GlcNAc
# Method in brief: as §1
# [18] = biological target: Gal(b1-4)GlcNAc(b1-3)Gal(b1-4)[Fuc(a1-3)GlcNAc(b1-6)]Gal(b1-4)Glc
# Method in brief: as §1
# [19] = biological target: Gal(b1-4)GlcNAc(b1-6)GalNAc
# Method in brief: as §1
# Gal4S6S(b1-4)GlcNAc = biological target: Gal4S6S(b1-4)GlcNAc
# Method in brief: as §1
# GalNAc(b1-3)Gal = biological target: GalNAc(b1-3)Gal
# Method in brief: as §1
# [20] = biological target: GlcNAc(b1-3)Gal(b1-4)GlcNAc
# Method in brief: as §1
# GlcNAc(b1-3)Man = biological target: GlcNAc(b1-3)Man
# Method in brief: as §1
# Kdn(a2-3)Gal(b1-3)GlcNAc = biological target: Kdn(a2-3)Gal(b1-3)GlcNAc
# Method in brief: as §1
# [21] = biological target: Man(a1-2)Man(a1-2)Man(a1-6)[Man(a1-3)]Man
# Method in brief: as §1
# [22] = biological target: Man(a1-2)Man(a1-3)[Man(a1-2)Man(a1-6)]Man(a1-6)[Man(a1-2)Man(a1-2)Man(a1-3)]Man
# Method in brief: as §1
# [23] = biological target: Man(a1-2)Man(a1-6)[Man(a1-3)]Man(a1-6)[Man(a1-2)Man(a1-2)Man(a1-3)]Man
# Method in brief: as §1
# [24] = biological target: Man(a1-2)Man(a1-6)[Man(a1-3)]Man(a1-6)[Man(a1-2)Man(a1-2)Man(a1-3)]Man(b1-4)GlcNAc(b1-4)GlcNAc
# Method in brief: as §1
# Man(a1-3)[Man(a1-6)]Man = biological target: Man(a1-3)[Man(a1-6)]Man
# Method in brief: as §1
# [25] = biological target: Man(a1-3)[Man(a1-6)]Man(a1-6)[Man(a1-2)Man(a1-3)]Man(b1-4)GlcNAc(b1-4)GlcNAc
# Method in brief: as §1
# [26] = biological target: Man(a1-3)[Man(a1-6)]Man(a1-6)[Man(a1-3)]Man
# Method in brief: as §1
# [27] = biological target: Man(a1-3)[Man(a1-6)]Man(a1-6)[Man(a1-3)]Man(b1-4)GlcNAc(b1-4)GlcNAc
# Method in brief: as §1
# [28] = biological target: Neu5Ac(a2-3)Gal(b1-3)GalNAc(b1-4)[Neu5Ac(a2-8)Neu5Ac(a2-3)]Gal(b1-4)Glc
# Method in brief: as §1
# Neu5Ac(a2-3)Gal(b1-4)Glc = biological target: Neu5Ac(a2-3)Gal(b1-4)Glc
# Method in brief: as §1
# [29] = biological target: Neu5Ac(a2-3)Gal(b1-4)[Fuc(a1-3)]GlcNAc6S
# Method in brief: as §1
# [30] = biological target: Neu5Ac(b2-6)Gal(b1-4)GlcNAc
# Method in brief: as §1
# [31] = biological target: Neu5Gc(a2-3)Gal(b1-4)[Fuc(a1-3)]GlcNAc
# Method in brief: as §1
binder,measurement,setting,value
B1,glycan array binding signal (z-score),[1],-0.158
same,glycan array binding signal (z-score),[2],0.376
same,glycan array binding signal (z-score),Fuc(a1-2)Gal(b1-3)GlcNAc,0.536
same,glycan array binding signal (z-score),[3],-0.16
same,glycan array binding signal (z-score),[4],-0.137
same,glycan array binding signal (z-score),[5],0.114
same,glycan array binding signal (z-score),[6],-0.147
same,glycan array binding signal (z-score),[7],-0.167
same,glycan array binding signal (z-score),[8],-0.169
same,glycan array binding signal (z-score),[9],-0.242
same,glycan array binding signal (z-score),[10],-0.164
same,glycan array binding signal (z-score),[11],0.024
same,glycan array binding signal (z-score),[12],-0.165
same,glycan array binding signal (z-score),Fuc(b1-3)GlcNAc,-0.241
same,glycan array binding signal (z-score),[13],-0.159
same,glycan array binding signal (z-score),Gal(b1-3)Gal,-0.242
same,glycan array binding signal (z-score),[14],-0.137
same,glycan array binding signal (z-score),[15],-0.242
same,glycan array binding signal (z-score),[16],0.676
same,glycan array binding signal (z-score),[17],-0.242
same,glycan array binding signal (z-score),[18],-0.165
same,glycan array binding signal (z-score),[19],-0.2
same,glycan array binding signal (z-score),Gal4S6S(b1-4)GlcNAc,-0.243
same,glycan array binding signal (z-score),GalNAc(b1-3)Gal,-0.243
same,glycan array binding signal (z-score),[20],-0.241
same,glycan array binding signal (z-score),GlcNAc(b1-3)Man,-0.243
same,glycan array binding signal (z-score),Kdn(a2-3)Gal(b1-3)GlcNAc,-0.242
same,glycan array binding signal (z-score),[21],5.14
same,glycan array binding signal (z-score),[22],4.23
same,glycan array binding signal (z-score),[23],5.62
same,glycan array binding signal (z-score),[24],6.24
same,glycan array binding signal (z-score),Man(a1-3)[Man(a1-6)]Man,4.31
same,glycan array binding signal (z-score),[25],6.86
same,glycan array binding signal (z-score),[26],5.02
same,glycan array binding signal (z-score),[27],3.67
same,glycan array binding signal (z-score),[28],-0.154
same,glycan array binding signal (z-score),Neu5Ac(a2-3)Gal(b1-4)Glc,-0.248
same,glycan array binding signal (z-score),[29],-0.244
same,glycan array binding signal (z-score),[30],-0.248
same,glycan array binding signal (z-score),[31],-0.236
